From the supplement of paper PMC6607015
Structures can show the parent of a compound that is named as a salt.

Legend:
Conditions in all cases: compound concentration in added solution (µM; 5 µl added to 20 µl cells): 10; 18 h
[1] = tested on: A431; experiment: LBPA endosome anti-LBPA integrated intensity (sum per cell), Z-score; higher = more LBPA staining
Summary of the method: (§1)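 HeLa MZ or A431 cells (3,500/well in 20 µl) were seeded onto 5 µl of 10 µM compound solution in duplicate 384-well imaging plates, incubated 18 h, then fixed in 4% PFA. Cells were stained with 6C4 anti-LBPA antibody, filipin, propidium iodide and CellTracker green, and four 20× images were taken per well. MetaXpress segmentation gave per-cell integrated LBPA or filipin intensity, either whole-cell or within LBPA endosomes. Values are Z-scores normalised in AcuityXpress.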

[2] = tested on: HeLa MZ; experiment: as above
Summary of the method: as §1

[3] = tested on: A431; experiment: whole-cell filipin (free cholesterol) integrated intensity, Z-score; higher = more cholesterol staining
Summary of the method: as §1

[4] = tested on: HeLa MZ; experiment: as above
Summary of the method: as §1

[5] = tested on: A431; experiment: filipin (cholesterol) integrated intensity within LBPA endosomes, Z-score; higher = more cholesterol in LBPA endosomes
Summary of the method: as §1

[6] = tested on: HeLa MZ; experiment: as above
Summary of the method: as §1

SMILES	LBPA endosome anti-LBPA integrated intensity (z-score) [1]	LBPA endosome anti-LBPA integrated intensity (z-score) [2]	whole-cell filipin (z-score) [3]	whole-cell filipin (z-score) [4]	filipin (z-score) [5]	filipin (z-score) [6]
CC(=O)c1ccc(S(=O)(=O)NC(=O)NC2CCCCC2)cc1 [Acetohexamide]	-0.506	-0.393	-0.763	-0.947	-0.604	-0.673
C1CCC(C(CC2CCCCN2)C2CCCCC2)CC1 (stereo unspecified) [Perhexiline maleate]		-0.192		0.438		2.62
CC(CN(C)C)CN1c2ccccc2Sc2ccccc21 (stereo unspecified) [Trimeprazine tartrate]	3.47		1.36		2.12	
CC(NCCC(c1ccccc1)c1ccccc1)c1ccccc1 (stereo unspecified) [Fendiline hydrochloride]		1.29		0.948		2.94
C[N+](C)(C)CCCCCC[N+](C)(C)C [Hexamethonium dibromide dihydrate]	-0.482	-1.09	-0.483	-0.775	-0.514	-0.624
O=C(CCCN1CC=C(n2c(=O)[nH]c3ccccc32)CC1)c1ccc(F)cc1 [Droperidol]	0.278	1.75	0.378	0.978	0.193	0.762
N#CC(c1ccc(Cl)cc1)c1c(Cl)cc(-n2ncc(=O)[nH]c2=O)cc1Cl (stereo unspecified) [Diclazuril]	-0.281	0.505	0.197	0.559	-0.215	-0.204
O=C1NCCN1CCN1CCC(c2cn(-c3ccc(F)cc3)c3ccc(Cl)cc23)CC1 [Sertindole]		0.384		-0.48		2.2
CN(C)CCCN1c2ccccc2Sc2ccc(C(F)(F)F)cc21 [Triflupromazine hydrochloride]	3.06	1.61	0.711	0.675	2.23	2.87
C#C[C@]1(O)CC[C@H]2[C@@H]3CCC4=C(CCC(=O)C4)[C@H]3CC[C@@]21C [Norethynodrel]	-0.487	-0.658	-0.784	-0.871	-0.48	-0.512
Nc1nc2n[nH]nc2c(=O)[nH]1 [Azaguanine-8]	-0.399		-1.15		-0.438	
COC(=O)Nc1nc2cc(C(=O)c3ccc(F)cc3)ccc2[nH]1 [Flubendazol]	-0.354		-0.303		-0.305	
CCN(CC)CCOC(=O)C1(c2ccc([N+](=O)[O-])cc2)CCCC1 [Nitrocaramiphen hydrochloride]	-0.558	0.568	-0.0743	-0.278	-0.346	-0.0224
CN[C@H]1CC[C@@H](c2ccc(Cl)c(Cl)c2)c2ccccc21 [Sertraline]		-0.719		0.938		3.15
CC(C)n1c(/C=C/C(O)CC(O)CC(=O)O)c(-c2ccc(F)cc2)c2ccccc21 (stereo unspecified) [Fluvastatin sodium salt]		-1.11		-0.754		-0.372
CCCC1C(=O)N2C(N(C)C)=Nc3ccc(C)cc3N2C1=O (stereo unspecified) [Azapropazone]	-0.356		0.0445		-0.348	
C[C@]12C=CC(=O)C=C1CC[C@@H]1[C@@H]2C(=O)C[C@@]2(C)[C@H]1CC[C@]2(O)C(=O)CO [Prednisone]	-0.485	-0.977	-0.505	0.0271	-0.452	-0.412
COc1cc([C@@H]2c3cc4c(cc3[C@@H](O[C@@H]3O[C@@H]5CO[C@@H](C)O[C@H]5[C@H](O)[C@H]3O)[C@H]3COC(=O)[C@H]23)OCO4)cc(OC)c1O [Etoposide]	-0.699		2.27		-0.718	
CN1C(C)(C)CCCC1(C)C [Pempidine tartrate]	-0.407		-0.191		-0.313	
O=C(CCCCCCC(=O)Nc1ccccc1)NO [Vorinostat]	0.0566		1.83		-0.414	
Cc1ccccc1C(OCCN(C)C)c1ccccc1 (stereo unspecified) [Orphenadrine hydrochloride]	-0.188	0.0858	-0.344	1.02	0.191	0.681
CCCCNc1cc(C(=O)O)cc(S(N)(=O)=O)c1Oc1ccccc1 [Bumetanide]	-0.516	-0.493	-0.507	-0.553	-0.588	-0.565
CCN(CC)C(=S)SSC(=S)N(CC)CC [Disulfiram]		0.205		0.0194		-0.407
CCOC(=O)C1=C(C)NC(C)=C(C(=O)OC)C1c1cccc(Cl)c1Cl (stereo unspecified) [Felodipine]	-0.574	-0.618	-0.869	-0.774	-0.49	-0.476
O=c1[nH]cc(F)c(=O)[nH]1 [5-fluorouracil]	-0.738		0.716		-0.862	
CC[C@H]1OC(=O)[C@H](C)[C@@H](O[C@H]2C[C@@](C)(OC)[C@@H](O)[C@H](C)O2)[C@H](C)[C@@H](O[C@@H]2O[C@H](C)C[C@H](N(C)C)[C@H]2O)[C@](C)(O)C[C@@H](C)[C@@H]2N[C@@H](COCCOC)O[C@H]([C@H]2C)[C@]1(C)O [Dirithromycin]	-0.436	-0.0354	-0.786	-0.252	-0.507	-0.38
OCCOCCN1CCN(C2=Nc3ccccc3Sc3ccccc32)CC1 [Quetiapine]	-0.603	0.201	-0.454	-0.549	-0.515	-0.0994
Cc1nnc(SCC2=C(C(=O)O)N3C(=O)[C@@H](NC(=O)Cn4cnnn4)[C@H]3SC2)s1 [Cefazolin sodium salt]	-0.481	-0.611	-0.424	-0.218	-0.384	-0.417
